In all, about 360,000 compounds went through this assay and about 8,200 (2.3%) were called active. The full list was thinned out, with actives kept by preference. Unmarked numbers belong to inactive results. Cut-off read from the data, not from the text of the source: active = inhibition above about 27%; inactive = the rest.

For orientation: inhibition means the relative decrease from the control value, in per cent.

For this assay, the target named is Fructose-bisphosphate aldolase (Mycobacterium tuberculosis (strain ATCC 25618 / H37Rv)) (UniProt P9WQA3). The experiment in a line: Mtb FBA enzyme inhibitors, primary screen, biochemical, fluorescence, strain H37Rv (AID 588726).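 Note: 0% = vehicle and 100% = reference inhibitor.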 The following applies: purified M. tuberculosis FBA, fluorescence read-out, at 1 µM, active compounds read high.
Fructose-bisphosphate aldolase (Mycobacterium tuberculosis (strain ATCC 25618 / H37Rv)), sequence (P9WQA3 whole entry, looked up): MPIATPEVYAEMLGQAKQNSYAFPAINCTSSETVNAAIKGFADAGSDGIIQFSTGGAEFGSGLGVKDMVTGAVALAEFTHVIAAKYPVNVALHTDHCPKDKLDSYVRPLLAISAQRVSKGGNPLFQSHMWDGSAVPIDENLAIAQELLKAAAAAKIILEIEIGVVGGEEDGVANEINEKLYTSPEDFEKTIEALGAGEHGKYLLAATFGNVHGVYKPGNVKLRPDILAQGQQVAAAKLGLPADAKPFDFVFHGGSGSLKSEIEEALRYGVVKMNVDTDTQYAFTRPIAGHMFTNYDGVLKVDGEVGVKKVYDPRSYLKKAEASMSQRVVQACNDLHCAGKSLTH
In the case of `CCC(=O)Nc1ccc2nc(C)n(Cc3ccccc3Cl)c(=O)c2c1`, the inhibition is -0.06%. To `CNc1cncc(-c2ccc(NS(C)(=O)=O)cc2)n1` belongs 174% (active); to `O=C1OCCN1C(=O)[C@H]1[C@H](c2ccccc2)C(c2ccc(F)cc2)=NN1c1ccccc1`, 11%; to `CC/C(=N/Nc1ccccc1)c1cnnc(SC)n1`, 0.39%.

`Nc1c(-c2ccc(F)cc2)cnc2ncnn12`: the inhibition was 1.26%. Next, `O=C(CSc1nc2ccccc2c(=O)n1Cc1ccc(F)cc1)NCC1CCCO1` (stereo unspecified): 2.15%; `Cc1cccc(C(=O)Nc2ccc3c(c2)C(=O)N(CC(C)C)C3=O)c1`: 8.31%; `Cc1cc(C)cc(NC(=O)C(OC(=O)c2ccc(O)cc2)c2ccccc2)c1` (stereo unspecified): 2.39%.

Take `O=c1cc(CN2CCN(S(=O)(=O)/C=C/c3ccccc3)CC2)c2ccc(O)cc2o1`: the inhibition is 137% (active). To `COC(=O)c1ccccc1NC(=O)CSc1ccccn1` belongs 1.02%; to `Cn1cncc1COC(=O)c1ccc(Cl)cc1`, 3.05%; to `Cc1sc2ccccc2c1CNC[C@H]1O[C@@H](n2ccc(=O)[nH]c2=O)[C@H](O)[C@@H]1O`, 1.01%. For the compound `COc1ccc2oc(C(=O)NCc3ccco3)c(C)c2c1`, the inhibition is 25.3%. To `CN(Cc1ccccc1)C(=O)C1CCCN(c2ncnc3c2nc2n3CCCCC2)C1` (stereo unspecified) belongs 0.44%; to `CCCCN1CC(COc2ccccc2)Oc2cccc(F)c2S1(=O)=O` (stereo unspecified), -2.92%. To `Cn1cccc1-c1nc2ccccc2n1C` belongs 28.6% (active); to `COc1cc(OC)cc(-c2c(-c3cccs3)c3cc(-c4ccc(OC)nc4)ccc3n2C)c1`, 1.28%. Regarding `CCOC(=O)c1c(-c2ccccc2)oc2ccc(OCC(=O)NN)cc12`, the inhibition is 58.4% (active). Next, `COc1ccc(C2CC(c3ccc(Cl)cc3Cl)Nc3nc(N)nn32)cc1OC` (stereo unspecified): 0.41%; `COc1ccccc1-c1sc2ccccc2c1C#CC1(O)CCCCC1`: 6.51%; `CCC(=O)c1ccc(OC(=O)/C=C/c2cc(OC)c(OC)c(OC)c2)cc1`: 4.81%. To `Cc1nc2ccccc2cc1O` belongs 116% (active); to `O=C(CN(C(=O)CNC(=O)c1cccs1)c1cccc(F)c1)NC1CCCCC1`, -0.45%; to `O=C(COc1ccc(-c2ccccc2)cc1)NN=C1CCCC1`, 4.25%. Consider `CC(C)c1ccc(Nc2nnc(SCC(=O)c3nnc(-c4ccccc4)o3)s2)cc1`, for which the inhibition is -2.05%. To `COc1cc(/C=C/c2ccc(/C=C/c3cc(OC)c(OC)c(OC)c3)cc2)cc(OC)c1OC` belongs 50.4% (active). `CCc1cc(=O)oc2cc(OCC(=O)N3CCCc4ccccc43)ccc12`: the inhibition is 5.17%. Next, `CCCCN(C)CCC(=O)Nc1ccc(Cl)cc1`: 0.51%; `Cc1nonc1OCCn1nnnc1N`: -0.1%; `CSc1cccc(NC(=S)N(C(C)C)C(C)c2ccccn2)c1` (stereo unspecified): 0.95%. Take `COC(=O)c1cc(OC)c(OC)cc1NC(=O)C1CCCO1` (stereo unspecified): the inhibition is 15.2%.

Consider `Cc1cc(=O)oc(C)c1C(=O)NC1CC(C)(C)NC(C)(C)C1`, for which the inhibition was 0.07%. Next, `O=C(Nc1nnc(C2=COCCO2)o1)c1ccc([N+](=O)[O-])s1`: -5.53%; `O=C(O)c1ccc(-n2nc(-c3ccccc3)c3ccccc3c2=O)cc1`: 2.23%; `Cc1ccc(C(=O)c2coc3ccc(O)c(CN(C)C)c23)cc1`: -0.7%.

As to `O=C(COC(=O)c1ccc(Cl)nc1)NCc1ccc2c(c1)OCO2`, the inhibition is -2.36%. To `CN(C(=O)c1ccccn1)c1nnc(-c2ccccn2)s1` belongs 31.6% (active); to `Cc1ccc(S(=O)(=O)c2nc(NCCCn3ccnc3)sc2Cl)cc1`, 0.32%. `CC(C)(C)NS(=O)(=O)NC(=O)C1=C(N2CCCC2)COC1=O`: the inhibition is -4.63%. Next, `Cc1nc(NCc2ccccc2)c(C(N)=O)c2c1COC(C)(C)C2`: 22.3%; `Cc1ccc(Nc2ccccc2N)cc1`: 8.06%. To `CC(C)=NN1C(=O)c2ccccc2NC1(C)C` belongs 36.7% (active). To `COc1ccc2c(c1)c1ncn(Cc3ccccn3)c(=O)c1n2C` belongs 159% (active); to `Cc1nnc(SCC(=O)Nc2ccc(S(=O)(=O)Nc3ccc(Cl)nn3)cc2)s1`, -1.39%; to `CC1=C(C(=O)N(C(C)C)C(C)C)CC(CC(=O)NCCCCc2ccccc2)C(=O)N1CCC1=CCCCC1` (stereo unspecified), -1.08%.

As to `CC(C)C(=O)N1CCC2(CC1)Oc1ccc(F)cc1C(=O)C21CC(c2ccccc2)=NO1` (stereo unspecified), the inhibition is 4.59%. As for `CC(C)c1cc(NCc2ccccn2)n2c(nc3ccccc32)c1C#N`, the inhibition was 17.6%.

Take `COc1ccc2oc(=O)c(C(=O)NCc3ccccn3)cc2c1`: the inhibition is 82.7% (active).

On to `CCC(C)(C)NC(=O)CN(C(=O)CCC(=O)Nc1cc(C)ccn1)c1ccc2c(c1)OCCO2`, for which the inhibition was -0.12%. Next, `Fc1ccc(CSc2nnc(-c3cc4c(s3)-c3ccccc3CC4)o2)cc1`: 154% (active); `CCN(CC)c1ccc(C(=O)c2cnc(/N=C/N(C)C)s2)cc1`: -0.9%; `CCc1nc2c(OCC(N)=O)cccn2c1N(C)C(=O)c1ccc(OC)cc1`: -2.06%. Consider `CCOC(=O)N1CCN(C(=O)CSc2nc(C)nc3c2c(=O)n(C)c(=O)n3C)CC1`, for which the inhibition was 4.39%. In the case of `O=C(CCC1CCN(C(=O)c2cccc(Cl)c2F)CC1)Nc1ccccc1`, the inhibition is -0.26%. Next, `CN(CC(=O)Nc1ccccc1C(F)(F)F)C(=O)Cc1ccccc1F`: -1.8%; `COC(=O)c1ccc(CN2CCC(CO)(Cc3ccc(OC)cc3)CC2)cc1`: 8.41%; `CCCCOC(=O)Nc1sc2nc(C)cc(C)c2c1-n1cccc1`: 5.62%.

On to `Cc1nn(-c2ccccc2)c2c1C(c1cccc([N+](=O)[O-])c1)N(c1ccccc1)C(=O)N2` (stereo unspecified), for which the inhibition was -3.95%.

For `CCC(C)N(C(=O)COC(=O)C1C(C(=O)OC)=C(C)NC(C)=C1C(=O)OC)C1CCS(=O)(=O)C1` (stereo unspecified), the inhibition was 74.9% (active). To `O=C(Nc1cccc2ccccc12)N1CCC2(CC1)OCCO2` belongs 44.6% (active); to `COc1ccc(CCNC(=O)c2ccc(NC(=O)CC3SC(N4CCCCC4)=NC3=O)cc2)cc1OC` (stereo unspecified), 1.72%.

Source of the values: PubChem BioAssay AID588726 (The Scripps Research Institute Molecular Screening Center, 2011).
